Assay [1] in a line: qHTS to identify inhibitors of the type 1 interferon - major histocompatibility complex class I in skeletal muscle: primary screen against the NCATS Pharmaceutical Collection (AID 1347407).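 Also: luminescence of HiBiT knocked into endogenous HLA-B as interferon-induced MHC class I level.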 Also: potency is read from the fitted curve at half-maximal effect. In short, it runs like this:
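Cells were seeded with 4 ng/ml IFN-beta, incubated 1 h, then dosed with compounds over eight 1:5 steps up to 46 uM final. After 24 h at 37 C, HiBiT lytic reagent was added and luminescence read after 10 min lysis in the dark.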

The target of assay [2] is Protein phosphatase 1D (Homo sapiens) (UniProt O15297). Put plainly: RapidFire Mass Spectrometry qHTS Assay for Modulators of WT P53-Induced Phosphatase 1 (WIP1) (AID 1347424).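 Also: amount of dephosphorylated VEPPL-S-QETFS peptide product formed by WIP1.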 Also: potency is read from the fitted curve at half-maximal effect. In short, it runs like this:
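Mass-spectrometric measurement of dephosphorylated peptide after a 5 min room-temperature reaction of 10 nM WIP1 with 2 uM phosphopeptide, following 1 h compound preincubation in 30 mM MgCl2 buffer.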
In general terms: qHTS replaces the single test concentration by a dilution series.

The nature of assay [3]: qHTS to identify inhibitors of the type 1 interferon - major histocompatibility complex class I in skeletal muscle: primary screen against the NCATS Mechanism Interrogation Plate v5.0 (MIPE) Libary (AID 1347411). Also: nearly all actives have a fitted effect of over 65% in size. Also: potency is read from the fitted curve at half-maximal effect. In short, it runs like this:
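HLA-B HiBit myoblasts, dexamethasone-free medium + 4 ng/ml IFN-b, 24 h compound, 11-pt 1:3 from 46 uM final. Readout: Nano-Glo HiBiT lytic luminescence after 10 min lysis, RT.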

The target of assay [4] is Protein phosphatase 1D (Homo sapiens) (UniProt O15297). Put plainly: Rhodamine-PBP qHTS Assay for Modulators of WT P53-Induced Phosphatase 1 (WIP1) (AID 1347425). Put shortly:
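Steps: enzyme with Rh-PBP sensor and compounds, room-temperature incubation of 1 hr, baseline read, addition of VEPPL-pS-QETFS (10 uM final), kinetic fluorescence reads at 525/598 nm. Activity equals final minus baseline signal.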

Assay [5] is described as follows: Primary qHTS for inhibitors of La Crosse Virus (LACV) - induced cell death in SH-SY5Y cells (AID 1508616).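 Also: top concentration of the series differs between compounds; higher means more rescue of cells from virus-induced death.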 In short, it runs like this:
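Cytopathicity rescue screen: compounds pinned onto SH-SY5Y cells, which are then infected with LACV (MOI 0.01) and held 6 days at 37C. Percent activity is scaled between infected DMSO control and uninfected DMSO control.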

The nature of assay [6]: qHTS to identify inhibitors of the type 1 interferon - major histocompatibility complex class I in skeletal muscle: primary screen against the NCATS LOPAC collection (AID 1347405).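 Also: human myoblasts with HiBiT tag on endogenous HLA-B stimulated by IFN-beta; lytic HiBiT luminescence reporting HLA-B protein level.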 Also: potency is read from the fitted curve at half-maximal effect. Put shortly:
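HLA-B HiBiT myoblasts, IFN-b 4 ng/ml, dexamethasone-free medium; compounds 7-pt 1:4.3 titration, top 46 uM final; 24 h at 37 C; Nano-Glo HiBiT lytic reagent, 10 min RT, luminescence.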

A short description of assay [7]: qHTS for inhibitors of adenylyl cyclases using a fission yeast platform: a pilot screen against the NCATS LOPAC library (AID 1347410). In short, it runs like this: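 Growth medium went into the plates first, then compounds were pinned (final up to 57 µM), then CHP2027 yeast were added. Plates were incubated overnight (18 h) at 30C in the dark, and GFP was measured by laser scanning cytometry.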

Assay [8] can be described thus: Validation qHTS assay for inhibitors of Activation Induced Cytidine Deaminase (AID): UDG Counterscreen signal (AID 1347427). In short, it runs like this:
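Fluorescence at 560 nm excitation, 665 nm emission reports UDG signal after 250 mM NaOH (2x) addition and 30 min. Enzymes (AID 1 uM, UDG 2 U/mL, at 4/3x) preincubated 10 min with compound, then 4 h with 4x 250 nM DJC20/DJC23 substrate at room temperature.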

The target in assay [9] is Single-stranded DNA cytosine deaminase (Homo sapiens) (UniProt Q9GZX7). Put plainly: Validation qHTS assay for inhibitors of Activation Induced Cytidine Deaminase (AID): AID signal (AID 1347429). Put shortly: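 AID+UDG coupled FRET deamination; cpds up to 114 uM final; DJC20/DJC23 substrate, 4 hr RT; NaOH stop, 30 min RT; read Ex 540/Em 590.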
In assay [10] the target is Calcium and integrin-binding protein 1 (Homo sapiens) (UniProt Q99828). The assay is described as follows: Confirmatory qHTS for Identification of Calcium Integrin Binding Protein 1 (CIB1) Competitor (AID 1508617). Also: nearly all actives have a fitted effect of over 65% in size. Put shortly:
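Binding competition between test compounds and fluorescent alphaIIb peptide for 1 uM CIB1-GST is monitored by FP at 480/540 nm. Final compound range is up to 114 uM; unlabeled peptide serves as reference competitor.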

Inconclusive results are not listed. Activity calls are given as the source filed them. Calls follow the shape of the dose curve; as a rule, active = well fitted curve in the direction sought with a large enough effect; inconclusive = small, poorly fitted or top-dose-only effect, or another doubt; inactive = no such curve, though single readings can be large; an effect the other way counts as inactive or inconclusive.

Sequence of Protein phosphatase 1D (Homo sapiens) (O15297 whole entry, looked up): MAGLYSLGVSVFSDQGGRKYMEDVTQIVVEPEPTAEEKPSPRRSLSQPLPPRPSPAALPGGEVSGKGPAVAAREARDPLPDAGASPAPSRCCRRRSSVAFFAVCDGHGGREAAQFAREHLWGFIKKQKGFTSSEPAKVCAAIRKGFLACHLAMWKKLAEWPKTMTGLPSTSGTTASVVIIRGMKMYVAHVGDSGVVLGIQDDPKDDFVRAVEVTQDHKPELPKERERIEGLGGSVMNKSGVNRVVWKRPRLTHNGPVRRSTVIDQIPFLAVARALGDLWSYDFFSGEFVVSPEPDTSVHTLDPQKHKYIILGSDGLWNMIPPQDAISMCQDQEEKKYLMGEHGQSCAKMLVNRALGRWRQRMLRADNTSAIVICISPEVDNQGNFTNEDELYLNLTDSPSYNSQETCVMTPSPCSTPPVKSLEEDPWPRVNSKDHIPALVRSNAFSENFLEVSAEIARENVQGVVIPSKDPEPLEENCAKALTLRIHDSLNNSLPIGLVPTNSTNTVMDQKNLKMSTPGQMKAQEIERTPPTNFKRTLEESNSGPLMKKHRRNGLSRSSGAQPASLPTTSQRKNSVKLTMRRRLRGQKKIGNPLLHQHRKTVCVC
Sequence of Single-stranded DNA cytosine deaminase (Homo sapiens) (Q9GZX7 whole entry, looked up): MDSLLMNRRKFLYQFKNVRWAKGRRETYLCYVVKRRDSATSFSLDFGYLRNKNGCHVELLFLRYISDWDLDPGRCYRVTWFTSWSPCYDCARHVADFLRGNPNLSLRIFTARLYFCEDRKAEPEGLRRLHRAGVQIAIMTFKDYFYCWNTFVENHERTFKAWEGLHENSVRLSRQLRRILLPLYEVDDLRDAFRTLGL
Sequence of Calcium and integrin-binding protein 1 (Homo sapiens) (Q99828 whole entry, looked up): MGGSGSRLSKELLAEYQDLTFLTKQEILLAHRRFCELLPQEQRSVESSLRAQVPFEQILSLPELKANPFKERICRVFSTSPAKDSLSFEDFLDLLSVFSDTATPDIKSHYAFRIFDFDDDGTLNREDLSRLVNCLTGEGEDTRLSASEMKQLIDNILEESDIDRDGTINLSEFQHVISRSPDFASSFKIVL

`NC(=O)C1(N2CCCCC2)CCN(CCCN2c3ccccc3CCc3ccc(Cl)cc32)CC1`: the Potency in assay [1] is 23.6 µM (active). In assay [2], the Potency result was “inactive”.

In the case of `CNC[C@H](O)[C@@H](O)[C@H](O)[C@H](O)CO`, the Potency result in [1], in assay [3] and in assay [2] was “inactive” each time. Moreover, the result in assay [4] and in [5] was inactive.

As for `CC1(C)O[C@@H]2C[C@H]3[C@@H]4CCC5=CC(=O)C=C[C@]5(C)[C@@]4(F)[C@@H](O)C[C@]3(C)[C@]2(C(=O)CO)O1`, the Potency entry in assay [1] and in assay [3] was “inactive” throughout. The compound was called inactive in assay [4] and in assay [5].

As for `CN(C)c1cc2c(Nc3ccc4c(cnn4Cc4ccccc4)c3)ncnc2cn1`, the Potency entry in assay [6] is “inactive”. Also, the compound was called inactive in [7], in assay [8] and in assay [9].

On to `Cc1nn(-c2ccccc2)c(C)c1/C=N/N1CCN(Cc2ccccc2)CC1`, for which the Potency entry in assay [6] was “inactive”. The compound was called inactive in assay [7], in assay [8], in assay [9] and in assay [5].

On to `NCC(=O)O`, for which the Potency result in [1] and in assay [2] was “inactive” in each case.

For the compound `COc1ccccc1N1CCN(CCN2C(=O)CC3(CCCC3)CC2=O)CC1`, in assay [6], the Potency result is “inactive”. The outcome in [7], in [8], in [9] and in [5] was inactive.

For `O=C1CC[C@H](C(=O)N2CCCCC2)N1`, the Potency result in assay [1] and in assay [2] was “inactive” in each case.

Consider `COC(=O)C1=CO[C@@H](O)[C@@H]2C(CO)=CC[C@H]12`, for which the Potency entry in assay [6] was “inactive”. In addition, the compound was classed as inactive in assay [7], in [8], in [9] and in assay [5].

With `O=[N+]([O-])c1cncn1CCN1CCOCC1`, the Potency result in [1], in assay [3] and in assay [2] was “inactive” in each case. Moreover, the compound was classed as inactive in assay [4] and in [5].

Consider `C[N+](C)(C)CCO`, for which the Potency entry in [6] was “inactive”. Moreover, the compound was called inactive in [7], in assay [8], in assay [9] and in [5].

With `CN1CC(=O)N2[C@H](c3ccc4c(c3)OCO4)c3[nH]c4ccccc4c3C[C@@H]2C1=O`, the Potency entry in assay [1] and in assay [3] was “inactive” each time. In addition, the outcome in [4] was inactive.

Regarding `CC1c2ccccc2CN1NC(=O)c1ccc(Cl)c(S(N)(=O)=O)c1` (centres undefined), the Potency entry in [1], in [3] and in assay [2] was “inactive” throughout. Besides, the result in [4] and in [5] was inactive.

On to `Cc1oc(-c2ccccc2)nc1CCC(=O)c1ccc(CC2SC(=O)NC2=O)cc1` (centres undefined), for which, in [1], the Potency entry is “inactive”.

`O=C(O)[C@H](O)[C@@H](O)[C@H](O[C@@H]1O[C@H](CO)[C@H](O)[C@H](O)[C@H]1O)[C@H](O)CO`: the Potency entry in assay [1], in assay [3] and in [2] was “inactive” throughout. Moreover, the call in [5] was inactive.

Consider `Nc1cccc2c(N)cccc12`, for which, in assay [1], the Potency entry was “inactive”.

With `CN1CCCN=C1/C=C/c1cccs1`, the Potency result in assay [1], in assay [3] and in [2] was “inactive” in each case. The outcome in assay [4] and in assay [5] was inactive.

In the case of `O=C(Nc1ccc(S(=O)(=O)N2CCOCC2)cc1)c1cc(Cl)ccc1NS(=O)(=O)c1ccc(Cl)s1`, the Potency entry in assay [1], in assay [3] and in assay [10] was “inactive” throughout. In [2], the Potency was 11.2 µM (active). The outcome in [5] was inactive.

As for `CCN(CC)CCNC(=O)c1ccc(NS(C)(=O)=O)cc1`, the Potency result in [6] was “inactive”. Also, the compound was called inactive in [7], in assay [8], in assay [9] and in assay [5].

`CC(C)N(CCC(=O)c1ccc2ccccc2c1)Cc1ccccc1`: the Potency in assay [6] was 12.6 µM (active); in assay [3] it was 5.87 µM (active). The compound was called inactive in [7], in assay [8] and in assay [9].

In the case of `Brc1ccc([C@H]2CN3CCSC3=N2)cc1`, the Potency entry in assay [6] is “inactive”. Also, the outcome in assay [7], in assay [8], in [9] and in assay [5] was inactive.

Take `CC(=O)N1CCN(c2ccc(O)cc2)CC1`: the Potency result in assay [1] and in assay [2] was “inactive” each time.

As to `Cc1nc2n(c(=O)c1CCN1CCC(C(=O)c3ccc(F)cc3)CC1)CCS2`, the Potency result in assay [1] and in assay [2] was “inactive” each time. In addition, the compound was classed as inactive in assay [4].

As for `O=C(O)Cn1c(=O)n(Cc2ccc(Br)cc2F)c(=O)c2ccc(Cl)cc21`, the Potency entry in assay [1] and in [2] was “inactive” each time.

For the compound `COC(=O)CCCCC(CCSS/C(CCO)=C(\C)N(C=O)Cc1cnc(C)nc1N)SC(C)=O` (centres undefined), the Potency result in assay [1] and in assay [2] was “inactive” each time.

For `NC(N)=NCCCCN=C(N)N`, the Potency entry in [6] is “inactive”. Besides, the result in assay [7], in [8] and in assay [9] was inactive.

On to `O=C(O)C(=O)Nc1cccc(-c2nn[nH]n2)c1`, for which the Potency result in assay [1] and in assay [3] was “inactive” throughout. Besides, the compound was classed as inactive in assay [4] and in assay [5].

As for `N[C@@H](Cn1ccc(=O)c(O)c1)C(=O)O`, the Potency result in assay [6] was “inactive”. The compound was called inactive in assay [7], in assay [8], in assay [9] and in assay [5].

Consider `Clc1ccc2c(c1)N=C(N1CCNCC1)c1ccccc1N2`, for which the Potency result in assay [6] is “inactive”. In addition, the compound was classed as inactive in assay [7], in [8], in [9] and in assay [5].

Regarding `CCCCCCOC(=O)NC(=N)c1ccc(NCc2nc3cc(C(=O)N(CCC(=O)OCC)c4ccccn4)ccc3n2C)cc1`, the Potency result in [1], in assay [3] and in assay [2] was “inactive” each time. The call in [4] and in assay [5] was inactive.

As for `CC1(C)O[C@@H]2C[C@H]3[C@@H]4C[C@H](F)C5=CC(=O)C=C[C@]5(C)[C@@]4(F)[C@@H](O)C[C@]3(C)[C@]2(C(=O)CO)O1`, the Potency entry in [1], in [3] and in [2] was “inactive” each time. In addition, the result in assay [4] and in assay [5] was inactive.

On to `O=C1NC(c2cccc([N+](=O)[O-])c2)=CCN1c1ccccc1O`, for which, in assay [6], the Potency entry was “inactive”. The result in [7], in assay [8], in assay [9] and in assay [5] was inactive.

Turning to `C[C@H]1C[C@H]2[C@@H]3CCC4=CC(=O)C=C[C@]4(C)[C@H]3C(=O)C[C@]2(C)[C@@]1(O)C(=O)CO`, the Potency result in assay [1], in assay [3] and in [2] was “inactive” throughout. Besides, the outcome in [5] was inactive.

In the case of `Nc1c2ccccc2nc2ccccc12`, the Potency entry in assay [1] and in assay [2] was “inactive” throughout.

In the case of `CO[C@]1(NC(=O)CSC(F)F)C(=O)N2C(C(=O)O)=C(CSc3nnnn3CCO)CO[C@H]21`, the Potency entry in [1] and in assay [2] was “inactive” each time. Moreover, in assay [4], the compound was called inactive.

As for `CCCc1c2oc(C(=O)O)cc(=O)c2cc2c(=O)cc(C(=O)O)n(CC)c12`, the Potency entry in [1] and in assay [2] was “inactive” in each case.

Take `CNC(=O)c1cnn(-c2nc(N)c3ncn([C@@H]4O[C@H](CO)[C@@H](O)[C@H]4O)c3n2)c1`: the Potency entry in [1] and in assay [2] was “inactive” in each case. Further, the outcome in assay [4] and in assay [5] was inactive.

Consider `COC(=O)/C=C\C(=O)OC`, for which the Potency entry in [1] and in assay [2] was “inactive” each time. Also, the outcome in assay [4] and in [5] was inactive.
